# Shown are actives, neighbours in structure and some others; about 3.9% of the full set was active somewhere.
# Platelet DG rel – platelet dense granule release activity; human platelet-rich plasma, SFLLRN dense granule ATP release, luminescence; 300,000 compounds, 0.22% hits; inhibition, %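 (compounds screened at 7.5 µM in platelet-rich plasma)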;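 active means mean replicate score, as percent of positive control, at or above 50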
# Rtt109 HAT inh – inhibitors of Candida albicans Rtt109/Vps75 histone acetyltransferase | purified Rtt109/Vps75, ThioGlo CoA-SH fluorescence, 4 h | inhibition, % at 34.9 µM | Q5AAJ8 | 330,000 compounds, 0.16% hits;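 active means inhibition of at least 50% in every replicate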
# SKKanGAS inh – SKKanGAS growth inhibition | S. pyogenes SKKanGAS, kanamycin growth, BacTiter-Glo, 6 h | inhibition, % at 7.5 µM | 300,000 compounds, 1.3% hits | AID 1662;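 active means mean replicate score, as percent of positive control median, at least 50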;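 further: strain carries kanamycin resistance gene driven by streptokinase promoter and grows in 40 µg/ml kanamycin; loss of luminescence reflects streptokinase promoter inhibition or plain growth inhibition; 0% = median of DMSO wells and 100% = positive control at its reference dose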
# TPT1 inh – C. albicans TPT1 enzyme inhibition; AID 1962; recombinant caTPT1, FP RNA substrate dephosphorylation; inhibition, % at 5 µM; 300,000 compounds, 0.81% hits;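 active means inhibition above the mean of all tested compounds plus 3 SD, set per screening campaign, cut at about 24% in these data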;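 further: plate controls were DMSO alone for no effect and ferristatin control at 100 nM for full effect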
# PHOSPHO1 block – PHOSPHO1 (human) inhibition; recombinant PHOSPHO1, absorbance phosphatase assay; inhibition, % at 13.3 µM; 290,000 compounds, 1.1% hits; Q8TCT1; in the data active means inhibition above about 60%
# Target sequence (Q8TCT1 whole entry, looked up): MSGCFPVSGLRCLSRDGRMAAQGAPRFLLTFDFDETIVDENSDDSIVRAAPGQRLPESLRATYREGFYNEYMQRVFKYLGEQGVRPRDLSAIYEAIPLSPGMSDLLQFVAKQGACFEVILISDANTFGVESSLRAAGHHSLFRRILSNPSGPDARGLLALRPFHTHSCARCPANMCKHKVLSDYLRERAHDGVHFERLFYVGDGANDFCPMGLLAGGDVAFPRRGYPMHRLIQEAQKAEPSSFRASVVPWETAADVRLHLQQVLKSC
# WT yeast gro inh – growth inhibition of WT yeast, mitochondrial fusion screen; inhibition, % at 10 µM; mitochondrial fusion phenotypic screen, WT strain; 190,000 compounds, 2.1% hits; in the data active means inhibition above about 58%; tested in S. cerevisiae
# * = called active by the depositor; i = inactive; . = not tested or not shown.
SMILES,Platelet DG rel,Rtt109 HAT inh,SKKanGAS inh,TPT1 inh,PHOSPHO1 block,WT yeast gro inh
COc1ccc(-c2nc3ccccn3c2CN2CCN(c3ccccc3F)CC2)cc1,-11,2,7,1,0,82*
CCN1CCc2c(sc(NC(=S)NC(=O)c3ccccc3)c2C#N)C1,0,21,-1,28*,-22,-5
CCOC(=O)c1c(NC(=O)/C=C/c2ccc3c(c2)OCO3)sc(C)c1CC,54*,2,-2,-2,6,5
Cc1ccccc1-c1ccc(C(=O)Nc2cccc(F)c2)o1,-2,-8,9,2,-9,58*
COc1ccc(OC)c(NC(=O)C(=S)NC2CCCCC2)c1,-1,-6,11,-5,39,74*
CN(C)C(=S)Nc1nc2ccccc2s1,6,-3,31,.,-18,74*
COc1ccc(S(=O)(=O)Nc2ccc(O)c(Sc3ncn[nH]3)c2)cc1,9,2,-3,-4,-3,16
Cc1ccc(CCNS(=O)(=O)c2ccc3c(c2)NC(=O)C(C)C(=O)N3)cc1 (centres undefined),-1,3,-9,-4,2,.
CCOC(=O)c1c(=O)n(O)c2ccc(C)cc2[n+]1[O-],-1,-1,-4,-5,68*,-3
CC1CC(C)CN(C(=O)CNC(=O)c2ccc3ccccc3c2)C1 (centres undefined),-22,2,2,0,19,.
CCN1CCN(CCNC(=O)c2ccc(/C=C3/Sc4ccccc4N(Cc4ccccc4C)C3=O)cc2)CC1,-2,34,8,.,-13,77*
CCN(CC)S(=O)(=O)c1cccc(-c2nnc(SCC(=O)c3ccc(Cl)s3)n2C)c1,-1,7,-1,4,64*,.
C=CCNc1nnc(SCC(=O)N2CCC(C(N)=O)CC2)s1,-6,2,5,-3,.,.
S=C(NCCc1ccccc1)Nc1ccc(N2CCCCC2)cc1,6,-3,-3,0,28,.
CCOC(=O)C1=C(COC(=O)COc2ccccc2C(C)C)NC(=O)NC1C (centres undefined),.,31,.,.,.,.
COc1ccc(Br)cc1/C=N/n1nnnc1N,-4,1,-5,-2,-4,.
CCC(=O)Nc1nc2ccccc2n1Cc1ccc(Cl)cc1,0,1,62*,-2,-1,64
Cc1ccc(/C=C/C(=O)NC(=S)Nc2ccc(S(=O)(=O)Nc3cc(C)on3)cc2)cc1,-1,9,52*,-1,15,.
O=C1/C(=C/c2ccc(F)cc2)SC(=S)N1Nc1ncc(C(F)(F)F)cc1Cl,1,13,18,-3,86*,2
COc1ccc(C(=O)/C(C#N)=N/Nc2ccc([N+](=O)[O-])cc2)cc1,8,-1,11,5,25,65*
CN(CC(=O)Nc1ccccc1Cl)C(=O)COC(=O)/C=C/c1cccc(C(F)(F)F)c1,.,3,.,.,.,.
CC(=O)C(=Nc1ccc(Cl)cc1Cl)NNc1cccc(Cl)c1,7,-1,52*,-1,55,0
Cc1ccccc1NC(=O)CSc1nnc(C)c2ccccc12,-1,5,-10,1,-2,.
Cc1ccccc1NC(=O)CC1C(=O)Nc2ccccc2N1CC(=O)N(C)C1CCS(=O)(=O)C1 (centres undefined),.,-4,.,.,.,.
Cc1nnc(SCc2cc([N+](=O)[O-])cc3c2OCOC3)n(N)c1=O,1,14,-5,-1,20,-9
SMILES,Platelet DG rel,Rtt109 HAT inh,SKKanGAS inh,TPT1 inh,PHOSPHO1 block,WT yeast gro inh
CCOC(=O)c1c(C)[n+]([O-])c2ccc3c(non3O)c12,2,-6,-3,-2,16,-2
Cc1ccc2oc(-c3cccc(NC(=O)C4CCCO4)c3)nc2c1 (centres undefined),5,11,7,-2,-10,15
Cc1ccc(OCC(=O)NNC(=S)NC(=O)c2cccs2)c(C)c1,0,3,87*,.,23,.
CC(=O)Oc1ccc(-c2cc3c(OC(C)=O)cc(OC(C)=O)cc3oc2=O)cc1,58*,i,2,19,.,.
O=C(Nc1nc(-c2ccccc2)c(-c2ccccc2)o1)c1ccc(F)cc1,-1,9,101*,5,34,17
Clc1ccc2nc(-c3ccncc3)cc(-c3ccccc3)c2c1,-1,3,-1,-1,-19,-16
O=Cc1ccc(-c2ccc(F)cc2)o1,3,4,-1,2,-8,-3
O=C(Sc1cccc2cccnc12)c1ccc(F)cc1,.,.,.,.,-86,51
C=CCn1c(SCC(=O)N2CCOCC2)nnc1C(C)NC(=O)c1ccccc1 (centres undefined),25,6,2,-3,17,.
Cc1cc(N/N=C/c2ccncc2)nc2ccccc12,-5,32,11,.,-46,26
Cc1nn(CC(=O)OCC(=O)c2ccccc2)c(C)c1[N+](=O)[O-],.,1,.,.,.,.
CCCCN(C)C1=CC2=CC(=C(C#N)C#N)CCC2CC1 (centres undefined),3,-6,-5,3,-19,-18
CCCCN1C[C@H](Cc2ccccc2)[C@@H](CC(=O)Nc2ccccc2)C1=O,1,9,5,-4,-7,.
Cc1cc(Br)ccc1NC(=O)CN1C(=O)C2C3CC(c4ccccc4)C(C3)C2C1=O (centres undefined),6,-8,8,0,32,78*
CCn1c(C)nc2cc(C(=O)NN=Cc3ccc([N+](=O)[O-])cc3)ccc21,.,-3,.,.,.,.
CCc1ccc(NC(=S)N2CCCCCCC2)cc1,5,-1,-1,2,68*,64*
c1cncc(-c2nc(N3CCCCCC3)c3ccccc3n2)c1,3,-1,3,-6,15,55
S=c1[nH]nc(-c2cc(-c3ccccc3)n[nH]2)n1/N=C/c1cccc(Cl)c1,-7,35,60*,2,-10,.
CC(C)(C)S(=O)(=O)N1Cc2ccc(CO)cc2[C@@H]1CCO,.,0,.,.,.,.
CCN(C(=O)COC(=O)c1n[nH]c2ccccc12)c1ccccc1,.,7,.,.,.,.
CSc1nnc(-c2cccs2)n1-c1ccccc1,0,7,-3,1,4,-10
Cc1ccc(C2C(/C=C3/SC(=S)NC3=O)=C(c3cccs3)Oc3ccccc32)cc1 (centres undefined),-4,27,113*,9,9,35
COc1ccc(C(NC(C)=O)c2cc(Cl)c3cccnc3c2O)cc1 (centres undefined),0,-3,53*,-3,39,.
CC(=O)N(c1ccc2oc(=O)sc2c1)S(=O)(=O)c1cccs1,-3,4,1,0,-39,10
COc1ccccc1C1C2CCCCC2(O)CCN1CC(=O)Nc1ccccc1 (centres undefined),-4,-3,2,0,11,14
CSc1c[n+]2c(n1C)CCC2,-6,.,-3,-2,82*,-20
COc1ccc(S(=O)(=O)N2CCCC(C(=O)NCc3cccnc3)C2)cc1OC (centres undefined),-6,0,6,-5,.,.
O=c1cc(-c2ccccc2)nc2c(-c3ccccc3)c(C(F)(F)F)[nH]n12,-3,.,56*,1,29,.

# Screening data (PubChem BioAssay)
